A number with no mark means an inactive call. The source made the active and inactive calls. Rule as the data show it, unless noted: active = inhibition above about 30%; inactive = the rest.
Tests used:
[1] = target: Nuclear receptor coactivator 3 (Homo sapiens) (UniProt Q9Y6Q9); experiment: SRC3 coactivator transcriptional activity inhibitors, confirmation, cell-based, luminescence, quadruplicate (AID 588792;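 active = mean inhibition over 43.08%, the solvent-only control mean plus 3 SD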;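 also: 0% = DMSO treated cells and 100% = gossypol at 36 µM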); details: HEK293 GAL4-SRC3 luciferase reporter, at 3.6 µM, stronger effect = higher value
[2] = test system: transactivating tegument protein VP16 (Human herpesvirus 1), Gal4-VP16 luciferase reporter; experiment: VP16 transactivation inhibitors, counter-screen for SRC3 inhibitor project, cell-based, luminescence, high throughput (AID 588794); details: mammalian cells, VP16-driven luciferase reporter luminescence; at 3.6 µM; stronger effect = higher value

Sequence of Nuclear receptor coactivator 3 (Homo sapiens) (Q9Y6Q9 whole entry, looked up, the tested form may be a part): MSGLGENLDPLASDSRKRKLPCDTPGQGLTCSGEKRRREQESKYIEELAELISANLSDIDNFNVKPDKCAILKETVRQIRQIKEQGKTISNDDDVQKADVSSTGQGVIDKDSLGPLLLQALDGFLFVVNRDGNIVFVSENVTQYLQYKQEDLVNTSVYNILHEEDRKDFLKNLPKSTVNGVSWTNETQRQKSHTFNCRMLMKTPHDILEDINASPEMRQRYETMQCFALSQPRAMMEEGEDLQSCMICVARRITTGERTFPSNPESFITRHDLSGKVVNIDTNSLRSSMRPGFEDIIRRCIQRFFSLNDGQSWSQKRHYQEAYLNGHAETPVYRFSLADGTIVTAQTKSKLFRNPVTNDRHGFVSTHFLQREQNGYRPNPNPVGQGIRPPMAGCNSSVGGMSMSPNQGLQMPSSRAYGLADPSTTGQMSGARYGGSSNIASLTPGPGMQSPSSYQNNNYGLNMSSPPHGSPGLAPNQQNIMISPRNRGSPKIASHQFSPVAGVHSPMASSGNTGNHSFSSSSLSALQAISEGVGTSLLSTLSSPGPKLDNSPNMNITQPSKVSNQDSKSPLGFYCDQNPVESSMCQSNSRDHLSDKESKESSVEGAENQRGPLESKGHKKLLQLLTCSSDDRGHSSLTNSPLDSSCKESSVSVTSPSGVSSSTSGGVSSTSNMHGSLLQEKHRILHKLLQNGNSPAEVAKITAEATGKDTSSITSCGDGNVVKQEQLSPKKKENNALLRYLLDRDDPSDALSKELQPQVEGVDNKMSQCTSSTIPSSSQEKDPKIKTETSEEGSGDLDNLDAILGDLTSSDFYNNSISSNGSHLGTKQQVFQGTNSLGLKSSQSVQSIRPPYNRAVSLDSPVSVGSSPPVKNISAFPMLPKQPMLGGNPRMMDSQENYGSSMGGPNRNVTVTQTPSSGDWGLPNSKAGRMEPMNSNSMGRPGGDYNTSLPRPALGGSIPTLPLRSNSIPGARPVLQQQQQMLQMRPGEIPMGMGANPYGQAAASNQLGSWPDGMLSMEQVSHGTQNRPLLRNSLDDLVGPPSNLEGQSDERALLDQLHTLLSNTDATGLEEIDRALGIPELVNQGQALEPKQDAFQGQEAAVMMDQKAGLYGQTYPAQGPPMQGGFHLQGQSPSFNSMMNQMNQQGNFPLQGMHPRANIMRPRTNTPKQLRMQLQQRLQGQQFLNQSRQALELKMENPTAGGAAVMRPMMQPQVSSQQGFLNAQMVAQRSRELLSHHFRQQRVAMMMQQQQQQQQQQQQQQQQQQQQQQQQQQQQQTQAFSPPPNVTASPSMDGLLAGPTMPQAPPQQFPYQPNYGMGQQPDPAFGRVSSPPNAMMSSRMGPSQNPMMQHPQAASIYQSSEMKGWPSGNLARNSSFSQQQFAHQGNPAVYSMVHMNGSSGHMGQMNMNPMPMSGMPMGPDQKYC

For O=C(N/N=C/c1cc(Cl)ccc1O)c1cccnc1, the inhibition [1] was 15.7% and the inhibition [2] was 41.4% (active).
Cc1sc(-c2ccccn2)nc1OC(=O)c1ccc(F)cc1F showed an inhibition [1] of 13.9% and an inhibition [2] of 16.1%.
Compound COc1ccc(NC(=O)c2cc3c(-c4ccc(OC)c(OC)c4)nn(C)c3s2)cc1OC has an inhibition [1] of 10.7% and an inhibition [2] of 10.5%.
For COc1cc2c(ccc3cc(OC)c(OC)c(O)c32)cc1O, the inhibition [1] was 56.5% (active) and the inhibition [2] was -4.29%.
Cn1nc(C(F)(F)F)cc1C(=O)Nc1ccc(Cl)cc1 was tested, and the inhibition [1] was 4.63% and the inhibition [2] was 8.1%.
CCOC(=O)CCCCC1C(CCCC(=O)OCC)C=NN1C (stereo not given) was tested, and the inhibition [1] was -16% and the inhibition [2] was -3.48%.
For Oc1c(CN2CCCCC2)cc(COCc2ccccc2)c2cccnc12, the inhibition [1] was 75.2% (active) and the inhibition [2] was 66.7% (active).
With Cc1ccc(NC2=C/C(=N/S(=O)(=O)c3cccs3)c3ccccc3C2=O)cc1 the inhibition [1] was 85% (active) and the inhibition [2] was 82% (active).
For COc1ccc(N2CCN(c3nc(NCCc4ccc(OC)c(OC)c4)nc(OC)n3)CC2)cc1, the inhibition [1] was 6.14% and the inhibition [2] was 1.14%.
COC(=O)c1ccc2c(c1)C(C)(C)C(/C=C/c1ccc(O)cc1)=[N+]2C was tested, and the inhibition [1] was 66.6% (active) and the inhibition [2] was 52.8% (active).
With CCN(CC)CCCNc1nc2ccccc2c2nc(-c3ccncc3)nn12 the inhibition [1] was -2.05% and the inhibition [2] was 41.3% (active).
Work on Cc1ccc(S(=O)(=O)CCC(=O)N2CCN(c3ccc(Cl)cc3)CC2)cc1 yielded an inhibition [1] of -1.83% and an inhibition [2] of 2.47%.
Compound CCOC(=O)c1c(-c2ccccc2)nnn1-c1nc(OCC)nc(N2CCCCC2)n1 has an inhibition [1] of -15.5% and an inhibition [2] of 0.51%.
Work on CCOC(=O)c1c(-c2ccccc2)oc2ccc(O)c(CN3CCOCC3)c12 yielded an inhibition [1] of -5.57% and an inhibition [2] of 4.57%.
Compound C/C(=N\NC(=O)C1COc2ccccc2O1)c1ccccn1 (stereo not given) has an inhibition [1] of -12.8% and an inhibition [2] of 19.6%.
With COc1cccc(/C=N/Nc2cc(-n3nc(C)cc3-c3ccccc3)ncn2)c1O the inhibition [1] was 28.9% and the inhibition [2] was -9.27%.
For COc1ccc(NC(=O)c2sc(=O)n(Cc3ccccc3C#N)c2C)cc1OC, the inhibition [1] was 7.52% and the inhibition [2] was 31.8% (active).
COc1ccc2nc(NC(=O)C3CCN(S(=O)(=O)c4cccs4)CC3)sc2c1 showed an inhibition [1] of 20.3% and an inhibition [2] of 15.2%.
Work on COc1ccc(C(=O)/C=C/c2cc(OC)c(O)c(OC)c2)c(F)c1 yielded an inhibition [1] of 26.6% and an inhibition [2] of 17.7%.
In the case of Cc1cccc(/C=N/n2c(-c3ccncc3)n[nH]c2=S)c1, the inhibition [1] is reported as 11.2% and the inhibition [2] is reported as 2.95%.
With COc1cc(NC(=O)c2cc3ccccc3cc2OC)ccc1NC(=O)c1cccs1 the inhibition [1] was 4.37% and the inhibition [2] was -1%.
Work on COc1ccc(CN(Cc2cccn2C)S(=O)(=O)c2ccc(C)cc2)cc1 yielded an inhibition [1] of 1.22% and an inhibition [2] of -4.15%.
O=S(=O)(CC(CN1CCCCC1)N1CCCCC1)c1ccc2ccccc2c1 (stereo not given) showed an inhibition [1] of 4.5% and an inhibition [2] of 6.94%.
For COC(=O)c1ccc2c(c1)C(C)(C)C(/C=C/c1ccccc1O)=[N+]2C, the inhibition [1] was 58.6% (active) and the inhibition [2] was 43.5% (active).
CCOC(=O)C1=C(C)N[C@@]2(O)c3ccccc3C(=O)[C@@]12O gave an inhibition [1] of 2.93% and an inhibition [2] of -4.31%.
COc1ccc(C(C(=O)NC2CCCCC2)N(C(=O)CCl)c2ccc(OC)cc2)cc1 (stereo not given) was tested, and the inhibition [1] was 64.4% (active) and the inhibition [2] was 27.2%.
Work on Cc1ccsc1/C=N/NC(=O)CNC(=O)c1ccccc1 yielded an inhibition [1] of -11.5% and an inhibition [2] of -7.26%.
Work on Cc1cc(C(=O)N2CCN(c3ccccn3)CC2)no1 yielded an inhibition [1] of 4.36% and an inhibition [2] of -9.5%.
In the case of COc1cccc(-c2csc3ncnc(Sc4nnnn4C)c23)c1, the inhibition [1] is reported as 5.54% and the inhibition [2] is reported as 21.9%.
Compound Cc1cccc(N2CCN(C(=O)C3CCN(c4ncnc5c4nc4n5CCCCC4)CC3)CC2)c1C has an inhibition [1] of -4.11% and an inhibition [2] of 11.5%.
In the case of COc1ccc(S(=O)(=O)Nc2cc([N+](=O)[O-])ccc2OC)cc1, the inhibition [1] is reported as -7.49% and the inhibition [2] is reported as 2.4%.
Work on COc1cc(NC(=O)c2cccs2)c(C(=O)OCC(=O)c2cc(C)n(-c3ccc(F)cc3)c2C)cc1OC yielded an inhibition [1] of 5.85% and an inhibition [2] of 2.26%.
c1ccc(Oc2cccc(Oc3ccccc3)n2)cc1 was tested, and the inhibition [1] was 5.37% and the inhibition [2] was 1.72%.
With O=c1[nH]oc2cc(Cl)ccc12 the inhibition [1] was 3.14% and the inhibition [2] was -1.43%.
COc1ccc(CCNc2ncnc3sccc23)cc1OC was tested, and the inhibition [1] was 12% and the inhibition [2] was 42.6% (active).
With Cn1nc(C(C)(C)C)cc1C(=O)NCc1ccc(N2CCCC2=O)cc1 the inhibition [1] was 10.7% and the inhibition [2] was 38.8% (active).
CC(C)C[C@H](NC(=O)c1[nH]cnc1C(=O)N[C@@H](Cc1ccccc1)C(=O)OC(C)(C)C)C(=O)OC(C)(C)C showed an inhibition [1] of 13.6% and an inhibition [2] of 2.92%.
Work on COc1ccc(Cl)cc1NC(=O)CN(C)CC(=O)Nc1c(C)n(C)n(-c2ccccc2)c1=O yielded an inhibition [1] of 14.8% and an inhibition [2] of 4.85%.
With COc1ccc(/C(C)=N/NC(=O)c2cccc(S(=O)(=O)N3CCCC3)c2)c(O)c1 the inhibition [1] was 67.9% (active) and the inhibition [2] was 63.5% (active).
CCCn1c(N)c(C(=O)CSc2ncc(C(F)(F)F)cc2Cl)c(=O)[nH]c1=O showed an inhibition [1] of 14.6% and an inhibition [2] of -5.96%.
Cc1cc(Br)cc(/C=N/NC(=O)c2ccc3c(c2)OCO3)c1O showed an inhibition [1] of 18.9% and an inhibition [2] of 26.3%.
In the case of S=C(Nc1cccc2ccccc12)NN1CCCCCC1, the inhibition [1] is reported as 43.8% (active) and the inhibition [2] is reported as 33% (active).
For CSc1ncccc1C(=O)NCc1nnc2ccccn12, the inhibition [1] was 3.35% and the inhibition [2] was -2.69%.
Cc1ccc(NC(=O)C(=Cc2ccc(C(=O)O)cc2)C(=O)Nc2ccc(C)cc2C)c(C)c1 was tested, and the inhibition [1] was 32.6% and the inhibition [2] was 46% (active).
For O=C(NC(=S)NNC(=O)c1cc2ccccc2cc1O)c1ccco1, the inhibition [1] was 26.9% and the inhibition [2] was 61.6% (active).
Cc1ccc(C(=O)OCC(=O)Nc2sccc2C(N)=O)cc1NC(=O)c1ccco1 was tested, and the inhibition [1] was 18.4% and the inhibition [2] was 11.5%.
NC(=S)NN=C(Cc1ccccc1)Cc1ccccc1 gave an inhibition [1] of 22.4% and an inhibition [2] of 15.6%.
NC(=S)NNc1ccc(Cl)c(Cl)c1 showed an inhibition [1] of 12.7% and an inhibition [2] of -0.23%.
With N=c1c(C(=O)NCC2CCCO2)cc2c(=O)n3ccccc3nc2n1Cc1cccnc1 (stereo not given) the inhibition [1] was -8.73% and the inhibition [2] was -5.19%.
For CN1C(=O)C2(C(C#N)=C(N)N(c3cc(Cl)cc(Cl)c3)C3=C2C(=O)CCC3)c2ccccc21 (stereo not given), the inhibition [1] was 30.9% and the inhibition [2] was 27.9%.
COc1ccccc1OCC(=O)N/N=C/c1c(O)ccc2ccccc12 showed an inhibition [1] of 12.8% and an inhibition [2] of 22.8%.
O=C(Nc1ccc(S(=O)(=O)Nc2ccc(F)cc2)cc1)c1ccc(CN2CCOCC2)cc1 was tested, and the inhibition [1] was 7.38% and the inhibition [2] was 38.6% (active).
Work on COc1cccc(/C=N/Nc2nc3ccccc3n3cnnc23)c1O yielded an inhibition [1] of 13.4% and an inhibition [2] of 1.79%.
For CC12CN3CC(C)(CN(C1)C3c1ccccc1F)C2 (stereo not given), the inhibition [1] was 2.53% and the inhibition [2] was 4.18%.
C=CCOn1c(C)c(C(C)=O)c2c3nonc3ccc21 showed an inhibition [1] of 42% and an inhibition [2] of 25.4%.
CC(C)OC(=O)c1sc2nc(-c3ccccc3)ccc2c1N was tested, and the inhibition [1] was 23.7% and the inhibition [2] was -2.61%.
In the case of CCCC(=O)NC(c1ccc(C(C)C)cc1)c1ccc2cccnc2c1O (stereo not given), the inhibition [1] is reported as 74.5% (active) and the inhibition [2] is reported as 73.2% (active).
For COc1ccc(N2CC(C(=O)N/N=C/c3ccccc3)CC2=O)cc1 (stereo not given), the inhibition [1] was 5.28% and the inhibition [2] was -0.56%.
Compound COc1ccc2nc(C(F)(F)Cl)c(C#N)c(N)c2c1 has an inhibition [1] of 24% and an inhibition [2] of -0.89%.
CCCCCCCN1C2=NCCCN2c2ccccc21 showed an inhibition [1] of -5.13% and an inhibition [2] of 21%.
O=c1[nH]c(=O)n(C2CC(O)C(CO)O2)cc1I (stereo not given) gave an inhibition [1] of 23.1% and an inhibition [2] of 11.8%.
CCOC(=O)Cc1[nH]nc2c1C(c1cccc(OC)c1OC)C(C#N)=C(N)O2 (stereo not given) gave an inhibition [1] of -9.29% and an inhibition [2] of 0.25%.
With CCN(C(=O)COC(=O)c1ccccc1Cc1ccccc1)c1c(N)n(Cc2ccccc2)c(=O)[nH]c1=O the inhibition [1] was 6.67% and the inhibition [2] was 13.9%.
O=C(NC(=S)NNC(=O)c1ccccc1O)c1ccc(F)cc1 showed an inhibition [1] of 19% and an inhibition [2] of 9.84%.
Cc1ccc(S(=O)(=O)NCCC(=O)Nc2ccncc2)cc1C was tested, and the inhibition [1] was -1.9% and the inhibition [2] was -0.54%.
Work on c1ccc(NNC2=NCCCCC2)cc1 yielded an inhibition [1] of 1.28% and an inhibition [2] of -9.77%.
With CC(=NNC(=O)c1ccncc1)c1ccc2ccccc2c1O the inhibition [1] was 45.1% (active) and the inhibition [2] was 32.6% (active).
Cc1ccccc1OCCNC(=O)c1ccccc1Sc1ccccc1C#N was tested, and the inhibition [1] was 6.19% and the inhibition [2] was 1.44%.
With CCc1[nH]nc2c1C(C1C=CCCC1)C(C#N)=C(N)O2 (stereo not given) the inhibition [1] was 24.7% and the inhibition [2] was 21.2%.
Compound Cc1ccc(CNC(=O)c2ccc3c(=O)c(O)c(-c4ccc(C)cc4)[nH]c3c2)cc1 has an inhibition [1] of 28.5% and an inhibition [2] of 8.89%.
Compound O=C(CCN1CCN(c2ccccc2)CC1)Nc1ccc(Cl)cc1 has an inhibition [1] of 3.39% and an inhibition [2] of 1.2%.
O=C(OC1C2CCC1C1CN(CCc3ccccc3)CC12)c1ccccc1 (stereo not given) was tested, and the inhibition [1] was 11.2% and the inhibition [2] was 18%.
In the case of C=C(C(=O)c1ccccc1)C(CC(=O)c1ccccc1)c1ccccc1 (stereo not given), the inhibition [1] is reported as 25.9% and the inhibition [2] is reported as 41.1% (active).
In the case of CCCCNS(=O)(=O)c1ccc(S(=O)(=O)NCc2ccncc2)cc1, the inhibition [1] is reported as 16.5% and the inhibition [2] is reported as 25.1%.
In the case of Cc1ccc(S(=O)(=O)NCC(=O)N(c2ccccc2)C(C(=O)NCc2ccccc2)c2ccco2)cc1 (stereo not given), the inhibition [1] is reported as -2.76% and the inhibition [2] is reported as 4.99%.
